Experimental data from PubChem BioAssay (Tox21).
Records with an inconclusive call do not appear. Active and inactive are the calls of the source. Unless noted, calls come from the whole dose curve; as a rule, active = well fitted curve in the direction sought with a large enough effect in the repeat runs; inconclusive = weak or mixed curves; inactive = no such curve, though single readings can be large; an effect the other way counts as inactive or inconclusive.

Legend:
[1] = qHTS assay to identify small molecule antagonists of the estrogen receptor alpha (ER-alpha) signaling pathway using the BG1 cell line in the presence of 0.1 nM 17-beta-estradiol - cell viability counter screen (AID 1259241); note: nearly all actives have a fitted effect of over 40% in size
Summary of the method: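 Viability in VM7Luc4E2 cells after 22 hr compound exposure under 0.1 nM 17beta-estradiol stimulation, by CellTiter-Fluor.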

[2] = qHTS assay to identify small molecule antagonists of the androgen receptor (AR) signaling pathway using the MDA cell line in the presence of 0.5 nM R1881 - cell viability counter screen (AID 1259242); note: nearly all actives have a fitted effect of over 45% in size
Summary of the method: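 Live-cell protease activity was measured by CellTiter-Fluor fluorescence after 30 min. Before that, MDA-kb2 MMTV-luciferase cells had 16 hr at 37C without CO2, exposed to test compounds and 0.5 nM R1881 final.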

[3] = biological target: Androgen receptor (Homo sapiens) (UniProt P10275); test: qHTS assay to identify small molecule antagonists of the androgen receptor (AR) signaling pathway using the MDA cell line in the presence of 0.5 nM R1881 (AID 1259243); note: nearly all actives have a fitted effect of over 50% in size; note: potency is the fitted concentration of half-maximal effect
Summary of the method: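 Luminescent reporter readout (ONE-Glo, 30 min, room temperature) after 16 hr co-treatment of MDA-kb2 cells with test compounds and 0.5 nM R1881 final, at 37C without CO2. The MMTV-driven luciferase responds to both AR and GR.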

[4] = biological target: Estrogen receptor (Homo sapiens) (UniProt P03372); test: qHTS assay to identify small molecule antagonists of the estrogen receptor alpha (ER-alpha) signaling pathway using the BG1 cell line in the presence of 0.1 nM 17-beta-estradiol (AID 1259244); note: nearly all actives have a fitted effect of over 50% in size
Summary of the method: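 Luciferase luminescence (ONE-Glo, 30 min at room temperature) was read after 22 hr at 37C exposure to compounds plus 17beta-estradiol at 0.1 nM final. Cells were VM7Luc4E2 with endogenous ER-alpha and an ERE-driven luciferase, pre-cultured 5 days in hormone-depleted medium.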

[5] = qHTS assay to identify small molecule HDAC inhibitors (AID 1259364); note: top concentration of the series differs between compounds; nearly all actives have a fitted effect of over 45% in size
Summary of the method: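 Luminescence read after 30 min room-temperature HDAC-Glo incubation measures cellular class I/II HDAC activity. Compounds were applied for 2 hr at 37 C to HCT-116 wild-type cells seeded the day before.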

[6] = qHTS assay to identify small molecule HDAC inhibitors - cell viability counter screen (AID 1259365); note: series mostly up to about 92 µM; nearly all actives have a fitted effect of over 50% in size
Summary of the method: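 Cytotoxicity was gauged in wild-type HCT-116 cells after a brief 2hr treatment with DMSO-dissolved compounds at 37C and 5% CO2, using CellTiter-Glo luminescence developed for 30min at room temperature.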

[7] = qHTS assay to identify small molecule agonists of the sonic hedgehog signaling (Shh) pathway - cell viability counter screen (AID 1259366); note: nearly all actives have a fitted effect of over 50% in size
Summary of the method: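 Stable Gli1-Luc NIH/3T3 clone, 2,000 cells/well. Compound exposure 24hr at 37C. Read-out: CellTiter-Fluor fluorescence.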

[8] = qHTS assay to identify small molecule antagonists of the sonic hedgehog signaling (Shh) pathway - cell viability counter screen (AID 1259367); note: nearly all actives have a fitted effect of over 55% in size
Summary of the method: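 Viability was read by CellTiter-Fluor fluorescence in the same wells, reagent added 23 hr into compound treatment and incubated 1 hr at 37C. The 3T3 Gli1-Luc reporter cells (2,000/well) received conditioned medium after compound and ran 24 hr.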

[9] = qHTS assay to identify small molecule agonists of the sonic hedgehog signaling (Shh) pathway (AID 1259368; calls by dose curve;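 note: NIH/3T3-derived 3T3Gli1-Luc cells carrying a stable Gli1-driven firefly luciferase reporter; series mostly up to about 92 µM; nearly all actives have a fitted effect of over 15% in size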)
Summary of the method: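 Luminescence was read after 30 min at room temperature with luciferase reagent. Before that, 3T3Gli1-Luc cells (NIH/3T3 clone, stable Gli1-Luc reporter; 2,000/well) were exposed to compounds for 24 hr at 37C, 5% CO2, compounds being added 4 hr post-plating.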

[10] = qHTS assay to identify small molecule phospholipidosis (PLD) inducers (AID 1259344; active = well fitted curve in the direction sought with a large enough effect; an effect the other way counts as inactive or inconclusive)
Summary of the method: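 Phospholipid accumulation was scored by imaging: fixed, Hoechst-counterstained HepG2 cells stained with LipidTOX Red after 24 h compound exposure at 37 C. Read-outs were pit count and pit intensity per well or per cell, with amiodarone and DMSO controls.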
% is set by controls: 0 for no effect and ±100 for the full control effect.

Estrogen receptor (Homo sapiens), sequence (P03372 whole entry, looked up): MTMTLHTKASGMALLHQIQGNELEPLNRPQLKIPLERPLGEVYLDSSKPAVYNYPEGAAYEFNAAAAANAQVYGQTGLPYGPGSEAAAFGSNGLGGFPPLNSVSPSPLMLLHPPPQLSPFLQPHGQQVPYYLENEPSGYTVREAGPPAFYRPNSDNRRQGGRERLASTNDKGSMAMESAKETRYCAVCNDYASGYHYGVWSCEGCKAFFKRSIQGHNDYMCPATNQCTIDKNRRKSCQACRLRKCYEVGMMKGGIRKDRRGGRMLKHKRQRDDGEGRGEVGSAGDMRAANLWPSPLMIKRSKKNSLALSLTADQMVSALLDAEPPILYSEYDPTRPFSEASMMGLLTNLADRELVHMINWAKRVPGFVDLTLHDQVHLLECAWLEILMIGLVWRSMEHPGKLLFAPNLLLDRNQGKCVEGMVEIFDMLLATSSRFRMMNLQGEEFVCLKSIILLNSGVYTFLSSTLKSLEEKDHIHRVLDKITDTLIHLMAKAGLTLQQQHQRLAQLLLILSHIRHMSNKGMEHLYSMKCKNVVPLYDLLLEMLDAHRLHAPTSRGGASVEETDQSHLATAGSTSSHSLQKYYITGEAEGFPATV
Androgen receptor (Homo sapiens), sequence (P10275 whole entry, looked up): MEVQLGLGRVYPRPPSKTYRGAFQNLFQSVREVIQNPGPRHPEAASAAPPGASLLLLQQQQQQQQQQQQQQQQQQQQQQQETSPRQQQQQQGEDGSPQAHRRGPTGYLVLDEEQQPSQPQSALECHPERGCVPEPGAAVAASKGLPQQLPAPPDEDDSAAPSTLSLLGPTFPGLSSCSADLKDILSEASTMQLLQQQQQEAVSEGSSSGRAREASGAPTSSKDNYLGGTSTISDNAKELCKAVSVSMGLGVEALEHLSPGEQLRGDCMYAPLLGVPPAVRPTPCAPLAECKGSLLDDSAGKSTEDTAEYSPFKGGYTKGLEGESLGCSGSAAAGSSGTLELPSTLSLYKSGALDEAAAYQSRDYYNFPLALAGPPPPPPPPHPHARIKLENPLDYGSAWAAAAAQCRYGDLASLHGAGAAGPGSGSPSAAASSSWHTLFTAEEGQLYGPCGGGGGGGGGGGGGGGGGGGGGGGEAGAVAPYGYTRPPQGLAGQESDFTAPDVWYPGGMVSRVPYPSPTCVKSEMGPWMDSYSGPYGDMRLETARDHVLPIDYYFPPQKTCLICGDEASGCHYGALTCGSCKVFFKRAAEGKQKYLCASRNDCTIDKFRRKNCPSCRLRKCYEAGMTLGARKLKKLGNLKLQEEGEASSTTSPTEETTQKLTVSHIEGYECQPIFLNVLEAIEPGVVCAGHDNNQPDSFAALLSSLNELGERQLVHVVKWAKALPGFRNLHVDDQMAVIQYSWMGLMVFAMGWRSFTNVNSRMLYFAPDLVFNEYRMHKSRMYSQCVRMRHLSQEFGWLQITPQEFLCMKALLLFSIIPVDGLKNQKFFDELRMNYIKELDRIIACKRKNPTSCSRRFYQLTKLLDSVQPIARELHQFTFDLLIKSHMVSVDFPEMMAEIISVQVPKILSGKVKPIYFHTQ

CCCCCCCC1CCCC1=O (stereo not given)
inactive: outcome [1] | outcome [2] | Potency [3] | outcome [4] | Potency [5] | outcome [6] | Potency [7] | Potency [8] | outcome [9]

Cc1ccc(-c2ccccc2C#N)cc1
active: Potency [3] 11.9 µM
inactive: outcome [1] | outcome [2] | outcome [4] | Potency [5] | Potency [7] | Potency [8] | outcome [9]

O=S(=O)(O)c1cccc(S(=O)(=O)O)c1
inactive: outcome [1] | outcome [2] | Potency [3] | outcome [4] | Potency [5] | outcome [6] | Potency [7] | Potency [8] | outcome [9]

Nc1c2c(nc3c1CCC3)CCCC2
inactive: outcome [1] | outcome [2] | Potency [3] | outcome [4] | outcome [10] | Potency [5] | outcome [6] | Potency [7] | Potency [8] | outcome [9]

C=C[Si](OC(C)=O)(OC(C)=O)OC(C)=O
inactive: outcome [1] | outcome [2] | Potency [3] | outcome [4] | Potency [5] | Potency [7] | outcome [9]

NC(=O)NC1N=C([O][Al])NC1=O (stereo not given)
inactive: outcome [1] | outcome [2] | Potency [3] | Potency [5] | outcome [6] | Potency [7] | Potency [8] | outcome [9]

CCCOC(=O)CC
inactive: outcome [1] | outcome [2] | Potency [3] | outcome [4] | Potency [5] | outcome [6] | Potency [7] | Potency [8] | outcome [9]

Cc1ccc(-c2ncc(Cl)cc2-c2ccc(S(C)(=O)=O)cc2)cn1
inactive: outcome [1] | outcome [2] | Potency [3] | outcome [4] | outcome [10] | Potency [5] | outcome [6] | Potency [7] | Potency [8] | outcome [9]

O=C(O)CCSCCC(=O)O
inactive: outcome [1] | outcome [2] | Potency [3] | outcome [4] | Potency [5] | Potency [7] | Potency [8] | outcome [9]

Cc1onc(-c2c(Cl)cccc2Cl)c1C(=O)Cl
inactive: outcome [1] | outcome [2] | Potency [3] | outcome [4] | Potency [5] | outcome [6] | Potency [7] | Potency [8] | outcome [9]

CC(=O)N[C@H]1[C@H]([C@H](O)[C@H](O)CO)OC(C(=O)O)=C[C@@H]1N=C(N)N
inactive: outcome [1] | outcome [2] | Potency [3] | outcome [4] | outcome [10] | Potency [5] | outcome [6] | Potency [7] | Potency [8] | outcome [9]

CC1CCC(CO)CC1 (stereo not given)
inactive: outcome [1] | outcome [2] | Potency [3] | outcome [4] | Potency [5] | outcome [6] | Potency [7] | Potency [8] | outcome [9]

CC(C)C1CCC(O)CC1 (stereo not given)
inactive: outcome [1] | outcome [2] | Potency [3] | Potency [5] | outcome [6] | Potency [7] | Potency [8] | outcome [9]

O=[N+]([O-])c1cncn1CCN1CCOCC1
inactive: outcome [1] | outcome [2] | Potency [3] | outcome [4] | Potency [5] | outcome [6] | Potency [7] | Potency [8] | outcome [9]

C[C@H]1C[C@H]2[C@@H]3CCC4=CC(=O)C=C[C@]4(C)[C@H]3C(=O)C[C@]2(C)[C@@]1(O)C(=O)CO
inactive: outcome [1] | outcome [2] | outcome [4] | PLD induction [10] 2.13% [at 7.66 µM] | Potency [5] | outcome [6] | Potency [7] | Potency [8] | outcome [9]

CCOc1ccc2nc(S(N)(=O)=O)sc2c1
inactive: outcome [1] | outcome [2] | outcome [4] | outcome [10] | Potency [5] | outcome [6] | Potency [7] | Potency [8] | outcome [9]

CCN[C@H]1C[C@H](C)S(=O)(=O)c2sc(S(N)(=O)=O)cc21
inactive: outcome [1] | outcome [2] | outcome [4] | outcome [10] | Potency [5] | outcome [6] | Potency [7] | Potency [8] | outcome [9]

Cc1ncc(COP(=O)(O)O)c(C=O)c1O
inactive: outcome [1] | outcome [2] | outcome [4] | outcome [10] | Potency [5] | outcome [6] | Potency [7] | Potency [8] | outcome [9]

CN(C)C(=O)Oc1cccc([N+](C)(C)C)c1
inactive: outcome [1] | outcome [2] | outcome [4] | outcome [10] | Potency [5] | outcome [6] | Potency [7] | Potency [8] | outcome [9]

COc1cc(C(=O)OC(COCCC(C)C)CN2CCOCC2)cc(OC)c1OC (stereo not given)
inactive: outcome [1] | outcome [2] | outcome [4] | outcome [10] | Potency [5] | outcome [6] | Potency [7] | Potency [8] | outcome [9]

CC(COc1ccccc1)NN (stereo not given)
inactive: outcome [1] | outcome [2] | outcome [4] | outcome [10] | Potency [5] | outcome [6] | Potency [7] | Potency [8] | outcome [9]

COC(=O)Nc1ccc(Cl)c(Cl)c1
inactive: outcome [1] | outcome [2] | Potency [5] | Potency [7] | Potency [8] | outcome [9]
active: Potency [3] 6.82 µM

C[N+]1(C)CCCC(OC(=O)C(O)(c2ccccc2)c2ccccc2)C1 (stereo not given)
inactive: outcome [1] | outcome [2] | outcome [4] | outcome [10] | Potency [5] | outcome [6] | Potency [7] | Potency [8] | outcome [9]

CCCCCCCCCCCCCCCCCCO
inactive: outcome [1] | outcome [2] | outcome [4] | outcome [10] | Potency [5] | outcome [6] | Potency [7] | Potency [8] | outcome [9]

COc1ccc2cc1Oc1cc3c(cc1OC)CC[N+](C)(C)[C@H]3Cc1ccc(cc1)Oc1c(OC)c(OC)cc3c1[C@@H](C2)[N+](C)(C)CC3
inactive: outcome [1] | outcome [2] | outcome [4] | outcome [10] | Potency [5] | outcome [6] | Potency [7] | Potency [8] | outcome [9]
